Records with an inconclusive call do not appear. Activity calls are given as the source filed them. The calls were made as follows: active = hit-call score of the fitted dose curve at least 0.9, where 1 is the maximum; inconclusive = response in the unintended direction; inactive = score below 0.9.
Tested on: pig Methylenetetrahydrofolate Reductase (MTHFR), gene 397180
Experiment: NVS_ENZ_pMTHFR: NovaScreen (NVS) Enzymatic Assay for pig Methylenetetrahydrofolate Reductase (MTHFR)
Procedure: NVS_ENZ_pMTHFR is a biochemical, single-readout assay that uses extracted gene-proteins from Porcine kidney in a tissue-based cell-free assay. Measurements were taken 1 hour after chemical dosing in a 96-well plate.NVS_ENZ_pMTHFR is one of one assay component(s) measured or calculated from the NVS_ENZ_pMTHFR assay. It is designed to make measurements of enzyme activity, a form of enzyme reporter, as detected with scintillation counting signals by Lysate-based radiodetection technology.Data from the assay component NVS_ENZ_pMTHFR was analyzed into 1 assay endpoint. This assay endpoint, NVS_ENZ_pMTHFR, was analyzed in the positive analysis fitting direction relative to DMSO as the negative control and baseline of activity. Using a type of enzyme reporter, loss-of-signal activity can be used to understand changes in the enzymatic activity as they relate to the gene MTHFR. Furthermore, this assay endpoint can be referred to as a primary readout, because this […] where this one serves a enzymatic activity function. To generalize the intended target to other relatable targets, this assay endpoint is annotated to the oxidoreductase intended target family, where the subfamily is methylenetetrahydrofolate reductase.
Binding assays used specific radioligands (tritiated, iodinated) with non-radioactive competitive displacement ligands in agonist or antagonist protocols (as indicated) and various reference compounds and inhibitors to titrate specific binding to receptors and transporters. Most enzyme assays (CYPs, kinases, phosphatases, proteases, HDACs) used recombinant protein and specific substrates (fluorescence mostly, some colorimetric and radioactive) and inhibitors, followed by a biochemical separation of substrate and product. All assays for the biochemical HTS were initially run in duplicate at a single concentration (10 uM for CYP450 assays and 25 uM for all others). Assay-chemical combinations meeting a pre-defined threshold (e.g., 30% inhibition and other criteria defined below) were then run in singleton concentration-response format with maximum concentration of 20 uM for CYPs and 50 uM for all others. Each assay was run with positive and negative controls, and concurrent controls on every plate. The follow-up (secondary) screen tested active chemical-pairs in concentration series, as well as a few additional assays not tested in the primary screen, some selected negative inactives, and several cases re-run in the concentration series for confirmatory purposes.

Row | SMILES | AC50 | outcome
1 | COC(=O)c1c(C(F)F)nc(C(F)(F)F)c(C2=NCCS2)c1CC(C)C | 6.46 µM (active) | 
2 | CC(=NC#N)N(C)Cc1ccc(Cl)nc1 |  | inactive
3 | CCCCOCN(C(=O)CCl)c1c(CC)cccc1CC |  | inactive
4 | COP(=O)(OC)OC=C(Cl)Cl |  | inactive
5 | CC(C)(C)C(=O)C(Oc1ccc(Cl)cc1)n1cncn1 (stereo unspecified) |  | inactive
6 | CC(C)Oc1cc(-n2nc(C(C)(C)C)oc2=O)c(Cl)cc1Cl |  | inactive
7 | COc1nc(C)nc(NC(=O)NS(=O)(=O)c2ccccc2Cl)n1 |  | inactive
8 | CCc1cccc(CC)c1N(COC)C(=O)CCl |  | inactive
9 | CN(C)c1nc(=O)n(C2CCCCC2)c(=O)n1C |  | inactive
10 | N#Cc1c[nH]cc1-c1cccc2c1OC(F)(F)O2 |  | inactive
11 | CCCCOC(=O)c1ccccc1C(=O)O |  | inactive

Reference: PubChem BioAssay AID2283227 (EPA ToxCast)
